Bioassay records from PubChem BioAssay.
The list is not random: actives were taken first. Their share in the collection is about 2.7%.
FAS TE block: FAS thioesterase (human) inhibition; inhibition, % at 15 µM; P49327; recombinant FAS-TE, OMFH fluorogenic substrate, fluorescence endpoint; 0.67% of 360,000 active;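 active = compounds whose normalised, plate-corrected inhibition of enzyme fluorescence in the single-dose primary screen is 50% or more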
KLK7 zymogen act: proKLK7 (human) activation, primary screen; P49862; purified proKLK7, EDANS-DABCYL substrate fluorescence; 100% is mature enzyme control, 0% vehicle; activation, % at 7 µM; 0.9% of 370,000 active; AID 652039;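 active = activation above the mean of all tested compounds plus 3 SD, computed per campaign excluding outliers beyond control limits, cut at about 13% in these data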
PfGluPho inh: PfG6PD (Plasmodium falciparum) enzyme inhibition | PfGluPho enzyme, NADPH resazurin-diaphorase fluorescence | inhibition, % at 20 µM | 0.78% of 350,000 active | AID 504690;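 active = inhibition reaching at least a set limit at 20 µM in the primary screen, cut at about 59% in these data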
Neddylation inh: blocks human cullin neddylation; P61081+Q13564; TR-FRET cullin neddylation, biochemical; calls only at 25 µM; 0.58% of 360,000 active; AID 651699; in the data active = inhibition above about 36%
KLK7 act conf: proKLK7 activation, confirmation | activation, % at 7 µM | purified proKLK7, EDANS-DABCYL substrate fluorescence; scaled: vehicle 0, mature enzyme 100 | 68% of 3,200 active | shares compounds with KLK7 zymogen act;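 active = activation, as change over the incubation, above the mean of all tested compounds plus 3 SD, cut at about 13% in these data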
EDANS interfere: optically interferes with EDANS-DABCYL signal, flagging KLK7 hits | activation, % at 7 µM | shares compounds with KLK7 zymogen act | 80% of 3,200 active | AID 686952 | EDANS-DABCYL substrate fluorescence interference, no enzyme, 4 h; solvent 0%, active enzyme control 100%;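 active = activation above the all-compound mean plus 3 SD, ignoring values outside control-based bounds, cut at about 4.8% in these data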;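 also: value is the 4 h activation minus the activation read at time zero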
Of the large screens only hits and unclear results are named; the others gave an inactive call (follow-up assays come after a bar, where shown).

O=C(OCc1cn(Cc2c(F)cccc2F)nn1)N1CCOCC1	none (no result: FAS TE block, PfGluPho inh, Neddylation inh)
Cn1c(=O)c2cc(NC(=O)NCCc3ccccc3)ccc2n1Cc1ccccc1	none (not shown: PfGluPho inh, Neddylation inh)
CCCCCCn1c(=O)[nH]c2nc3cc(N)ccc3nc2c1=O	KLK7 zymogen act 14 (no result: FAS TE block, Neddylation inh) | KLK7 act conf 19 | EDANS interfere 20
CN(Cc1cnc2nc(N)nc(N)c2n1)c1ccc(C(=O)NC(CCC(=O)O)C(=O)O)c2ccccc12 (stereo unspecified)	KLK7 zymogen act 19 | KLK7 act conf inactive | EDANS interfere inactive
CC1=CC(c2ccccc2)n2nc(N3C(=O)C4CC=CCC4C3=O)nc2N1 (stereo unspecified)	KLK7 zymogen act 113 (not shown: Neddylation inh) | KLK7 act conf 211 | EDANS interfere 191
CCCOc1ccc(-c2c(C(=O)N/N=C/c3ccc(OC)cc3)nnn2-c2nonc2N)cc1	KLK7 zymogen act 57 | KLK7 act conf inactive | EDANS interfere inactive
N#CCC[C@H]1CC[C@]2(CCCN(S(=O)(=O)c3ccccc3)C2)O1	none (no result: FAS TE block, PfGluPho inh, Neddylation inh)
CN(C)c1c(-c2ccccc2)cc(-c2ccccc2)[nH]c1=O	KLK7 zymogen act 15.6 (no result: PfGluPho inh) | KLK7 act conf inactive | EDANS interfere 4.9
CC(=O)c1c(C)[nH]c(C(=O)Nc2ccc(N3CCCCCC3)cc2)c1C	none
Cc1nc(/C=C\C(=O)O)c2cc(C)oc2n1	KLK7 zymogen act 13 (not shown: Neddylation inh) | KLK7 act conf 20 | EDANS interfere 22
C=CCn1c(SCc2c(Cl)cccc2Cl)nnc1-c1cccc(C)c1	none (no result: FAS TE block, PfGluPho inh, Neddylation inh)
COC(=O)/C=C/c1c(C)nc(NCc2ccccc2)nc1Cl	KLK7 zymogen act 29 | KLK7 act conf 50 | EDANS interfere 51
Cc1[nH]c2ccccc2c1/C=C(\C#N)S(=O)(=O)c1ccccc1	KLK7 zymogen act 14 | KLK7 act conf inactive | EDANS interfere inactive
CN(C(=O)C1CCOC1)c1nnc(-c2cnccn2)s1 (stereo unspecified)	KLK7 zymogen act 29 | KLK7 act conf 26 | EDANS interfere 26
COc1cccc(/C=C/C(=O)Nc2ccc(C(=O)Nc3cccc(S(N)(=O)=O)c3)cc2)c1OC	KLK7 zymogen act 77 (not shown: Neddylation inh) | KLK7 act conf 79 | EDANS interfere 83
COC(=O)C1CN(Cc2cn(CCOC(C)=O)nn2)CCS(=O)(=O)N1Cc1ccc(OC)cc1 (stereo unspecified)	none (no result: FAS TE block, PfGluPho inh, Neddylation inh)
COc1ccc2ccccc2c1/C=N/NC(=O)c1cccc(Br)c1	none
COc1ccc(OC)c(CN2C(=O)CCCCC2(C)c2nnnn2C2CCCC2)c1 (stereo unspecified)	none (no result: FAS TE block, PfGluPho inh, Neddylation inh)
CCc1nc(SCC(=O)N2CCc3cc(OC)c(OC)cc3C2)c(C#N)cc1C	KLK7 zymogen act 13 | KLK7 act conf inactive | EDANS interfere inactive
COc1ccc(C2Nc3ccccc3C(=O)N2NS(=O)(=O)c2ccc(C)cc2)c(OC)c1 (stereo unspecified)	none (not shown: Neddylation inh)
Cc1cnc(-c2nnc(N(C)C(=O)C3CCCO3)s2)cn1 (stereo unspecified)	KLK7 zymogen act 74 | KLK7 act conf 114 | EDANS interfere 108
C=CC(=O)NC1CCCCN(CC)C1=O (stereo unspecified)	none (no result: FAS TE block, PfGluPho inh, Neddylation inh)
Cc1ccc(NC(=O)C2CCCN(c3nnc(-n4cccc4)s3)C2)c(C)c1 (stereo unspecified)	none (no result: FAS TE block, PfGluPho inh, Neddylation inh)
C=CC[C@@H]1NN2C(=O)[C@@H](CCCC)[C@@H]3c4ccccc4C=NN3[C@@H]2c2ccccc21	none (no result: FAS TE block, PfGluPho inh, Neddylation inh)
CCOc1ccc(NC(=O)c2ccc(NC(=O)c3cn4c5c(c(N6CCN(C)CC6)c(F)cc5c3=O)OCC4C)cc2)cc1 (stereo unspecified)	KLK7 zymogen act 43 | KLK7 act conf inactive | EDANS interfere 8.4
O=C(NCc1ccccc1)OCCCN1C(=O)CCC12CCCCC2	none (no result: FAS TE block, PfGluPho inh, Neddylation inh)
CCOC(=O)C1c2cccc(O)c2CCN1C(C)=O (stereo unspecified)	none
N=c1c(C(=O)NC2CCCCC2)cc2c(=O)n3ccccc3nc2n1Cc1ccco1	none (not shown: Neddylation inh)
COc1cc(C2Nc3ccccc3C(=O)N2NS(C)(=O)=O)ccc1O (stereo unspecified)	KLK7 zymogen act 27 | KLK7 act conf inactive | EDANS interfere 6.8
C=CCn1c(=O)c(C#N)cc2c(=O)n3ccccc3nc21	KLK7 zymogen act 39 (not shown: Neddylation inh) | KLK7 act conf 67 | EDANS interfere 83
CCN(CC)CCNC(=O)c1cc2cc3ccc(OC)cc3nc2o1	KLK7 zymogen act 24 (not shown: Neddylation inh) | KLK7 act conf 76 | EDANS interfere 84
N#Cc1cc(Oc2cccc3cccnc23)c(-n2nnc3ccccc32)cc1C#N	none
CCC1CCc2c(sc(NC(=O)c3ccco3)c2C(N)=O)C1 (stereo unspecified)	KLK7 zymogen act 90.8 (not shown: Neddylation inh) | KLK7 act conf inactive | EDANS interfere inactive
CCCCc1cc(=O)oc2cc(C)cc(OC(C)C(=O)O)c12 (stereo unspecified)	KLK7 zymogen act 20 (not shown: Neddylation inh) | KLK7 act conf 31 | EDANS interfere 33
CCc1ccc(S(=O)(=O)Nc2ccc(O)c3ccccc23)cc1	none
O=c1[nH]c2cc(Br)c(Br)nc2[nH]1	none (no result: FAS TE block, PfGluPho inh, Neddylation inh)
COc1ccccc1C=NNC(=O)CSc1nc2ccccc2n1Cc1ccc(Cl)cc1	none (no result: FAS TE block, PfGluPho inh, Neddylation inh)
CC(=O)/C=C(\C)Nc1ccc(-c2cnc(-c3ccccc3)o2)cc1	KLK7 zymogen act 57 | KLK7 act conf 63 | EDANS interfere 64
CCOc1ccccc1/C=C/c1nc2ccccc2[nH]c1=O	KLK7 zymogen act 13 (not shown: Neddylation inh) | KLK7 act conf inactive | EDANS interfere inactive
COc1ccc2[nH]cc(C(C)c3ccccc3O)c2c1 (stereo unspecified)	none (no result: FAS TE block, PfGluPho inh, Neddylation inh)
N=c1c(C(=O)NCC2CCCO2)cc2c(=O)n3ccccc3nc2n1Cc1cccnc1 (stereo unspecified)	KLK7 zymogen act 134 (not shown: Neddylation inh) | KLK7 act conf 35 | EDANS interfere 33
COc1ccc(C(=O)Nc2nnc(-c3ccccc3)s2)cc1	none
CCOC(=O)COc1ccc2c3c(c(=O)oc2c1)CCCC3	none
C=CCn1c(=N)c(C#N)cc2c(=O)n3ccccc3nc21	none (not shown: Neddylation inh)
COc1cccc(S(=O)(=O)Nc2ccc3c(c2)C(=O)N(C)C[C@H](OC)[C@H](C)CN(Cc2ccccc2F)[C@@H](C)CO3)c1	none (no result: FAS TE block, PfGluPho inh)
CC1CCCCC1NC(=O)c1cc2c(=O)n3ccccc3nc2n1C (stereo unspecified)	KLK7 zymogen act 41 (not shown: Neddylation inh) | KLK7 act conf inactive | EDANS interfere inactive
CCCCCC(=O)NC1CCCCN(Cc2ccc(Cl)cc2)C1=O (stereo unspecified)	none (no result: FAS TE block, PfGluPho inh, Neddylation inh)
S=C(NCc1ccc(Cl)cc1)OC1CCC12CCC(c1ccccc1)CC2 (stereo unspecified)	none (no result: FAS TE block, PfGluPho inh, Neddylation inh)
CSCCC(NC(C)=O)C(=O)Oc1ccc2c3c(c(=O)oc2c1)CCCC3 (stereo unspecified)	KLK7 zymogen act 53 (not shown: Neddylation inh) | KLK7 act conf 61 | EDANS interfere 66
